Data: PubChem BioAssay (EPA / NIEHS)
Results filed as inconclusive are left out. Activity calls are given as the source filed them. The calls were made as follows: active = hit-call score of the fitted dose curve at least 0.9, where 1 is the maximum; inconclusive = response in the unintended direction; inactive = score below 0.9.

Each molecule was assayed against Agonist Androgen Response Element (ARE), AR (gene 367) (UniProt P10275) (assay: OT_AR_ARELUC_AG_1440: Odyssey Thera (OT) 24-hour CHO-K1 Luciferase Assay for Agonist Androgen Response Element (ARE) (AID 2283379)).
Sequence of Agonist Androgen Response Element (ARE), AR (gene 367) (P10275 whole entry, looked up): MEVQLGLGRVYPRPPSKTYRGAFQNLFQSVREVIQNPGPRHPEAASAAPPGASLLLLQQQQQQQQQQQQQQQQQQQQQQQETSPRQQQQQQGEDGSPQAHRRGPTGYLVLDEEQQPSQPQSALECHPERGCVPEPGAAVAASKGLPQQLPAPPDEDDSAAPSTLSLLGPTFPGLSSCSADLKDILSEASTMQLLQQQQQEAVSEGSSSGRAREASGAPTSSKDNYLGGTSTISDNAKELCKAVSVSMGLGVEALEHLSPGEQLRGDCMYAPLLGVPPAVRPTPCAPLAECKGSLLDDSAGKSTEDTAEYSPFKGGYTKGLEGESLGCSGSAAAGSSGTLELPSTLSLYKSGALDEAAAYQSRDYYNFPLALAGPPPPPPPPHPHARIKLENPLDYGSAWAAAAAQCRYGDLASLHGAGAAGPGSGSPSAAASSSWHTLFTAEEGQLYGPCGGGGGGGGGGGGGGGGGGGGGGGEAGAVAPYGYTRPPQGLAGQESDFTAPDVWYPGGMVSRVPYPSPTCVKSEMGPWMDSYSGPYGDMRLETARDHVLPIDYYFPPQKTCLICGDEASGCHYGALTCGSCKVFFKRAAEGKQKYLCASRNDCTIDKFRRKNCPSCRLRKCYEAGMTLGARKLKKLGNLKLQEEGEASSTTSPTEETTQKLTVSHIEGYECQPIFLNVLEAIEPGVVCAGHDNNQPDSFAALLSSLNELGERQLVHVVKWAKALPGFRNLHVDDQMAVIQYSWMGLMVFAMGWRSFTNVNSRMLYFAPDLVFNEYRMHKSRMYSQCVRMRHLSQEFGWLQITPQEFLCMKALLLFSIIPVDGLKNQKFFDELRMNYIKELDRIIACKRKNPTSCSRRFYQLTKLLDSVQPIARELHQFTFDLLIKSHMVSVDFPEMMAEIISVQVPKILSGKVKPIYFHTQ
Protocol: OT_AR_ARELUC_AG_1440 is a cell-based, single-readout assay that uses CHO-K1, a chinese hamster ovary cell line, with measurements taken at 24 hours after chemical dosing in a 384-well plate.OT_AR_ARELUC_AG_1440 is one of one assay component(s) measured or calculated from the OT_AR_ARELUC_AG_1440 assay. It is designed to make measurements of luciferase induction, a form of inducible reporter, as detected with bioluminescence signals by Luciferase technology.Data from the assay component OT_AR_ARELUC_AG_1440 was analyzed into 1 assay endpoint. This assay endpoint, OT_AR_ARELUC_AG_1440, was analyzed in the positive analysis fitting direction relative to DMSO as the negative control and baseline of activity. Using a type of inducible reporter, measures of receptor for gain-of-signal activity can be used to understand the reporter gene at the pathway-level as they relate to the gene AR. Furthermore, this assay endpoint can be referred to as a primary readout, because the performed assay has only produced 1 assay endpoint. To generalize the intended target to other relatable targets, this assay endpoint is annotated to the nuclear receptor intended target family, where the subfamily is steroidal.
To identify AR agonists, CHO-K1 cells are seeded into a white-walled/white-bottom 384-well plate, followed by treatment with compounds of interest or controls for 24 hours. A luciferase assay mix containing D-luciferin and ATP in PBS is then added to the cells and luminescence quantified on a Luminoskan (Thermo Scientific) luminometer. Modulation of this assay is quantified as an increase in mean luminescence intensity relative to vehicle controls. To evaluate specificity of the AR / ARE-luc assay, several known AR agonists, AR antagonists, and ER-selective compounds were also tested in 5-pt concentration-response format in a minimum of 7 assay plates. OT determined the reproducibility of DHT-induced AR/ARE-luc transcriptional activation with a total of seven 384-well plates run on 2 different days, for 24-h time frames. A minimum of 3 replicate wells were analyzed for each sample with 14 replicate wells for vehicle controls. Luminescence data were captured on the Luminoskan luminometer.
In the case of CC(=O)[O][Hg][c]1ccccc1, the outcome was “inactive”.
For CCN1CCC2(CC1)COc1cc3c(cc12)N(C(=O)c1ccc(-c2ccc(-c4nnc(C)o4)cc2C)cc1)CC3, the outcome was “inactive”.
COP(=S)(OC)Oc1ccc(Sc2ccc(OP(=S)(OC)OC)cc2)cc1 was tested, and the outcome was “inactive”.
In the case of O=C1C2(Cl)C3(Cl)C4(Cl)C(Cl)(Cl)C5(Cl)C3(Cl)C1(Cl)C5(Cl)C24Cl (stereo not drawn), the outcome was “inactive”.
In the case of CC(C)(c1ccc(OCC2CO2)cc1)c1ccc(OCC2CO2)cc1 (stereo not drawn), the outcome was “inactive”.
With CCC1(c2ccc(N)cc2)CCC(=O)NC1=O (stereo not drawn) the outcome was “inactive”.
With CC(C)(C)CC(C)(C)c1ccc(O)cc1 the outcome was “inactive”.
With Cc1ccccc1C(=O)Nc1cccc(OC(C)C)c1 the outcome was “inactive”.
For COP(=O)(OC)OC, the outcome was “inactive”.
c1cc[c]([Hg][c]2ccccc2)cc1 was tested, and the outcome was “inactive”.
For C=CC(=O)OCCCCCC(C)C, the outcome was “inactive”.
With O=[N+]([O-])c1ccc(O)c([N+](=O)[O-])c1 the outcome was “inactive”.
CC12CC1(C)C(=O)N(c1cc(Cl)cc(Cl)c1)C2=O (stereo not drawn) was tested, and the outcome was “inactive”.
In the case of ClC1(Cl)C2(Cl)C3(Cl)C4(Cl)C(Cl)(Cl)C5(Cl)C3(Cl)C1(Cl)C5(Cl)C24Cl (stereo not drawn), the outcome was “inactive”.
For CCOP(=S)(OCC)Oc1nc(Cl)c(Cl)cc1Cl, the outcome was “inactive”.
In the case of Cc1ccc2ccccc2c1C, the outcome was “inactive”.
For O=c1[nH]c(=O)[nH]c(=O)[nH]1, the AC50 was 17.2 µM (active).
For CCC(=O)C(CC(C)N(C)C)(c1ccccc1)c1ccccc1 (stereo not drawn), the outcome was “inactive”.
